Only some compounds are listed: those with a hit (about 12% of all), similar ones and a draw of the others.
L3MBTL1 inh: blocks human L3MBTL1; 230,000 tested, 0.66% active; Potency, µM (titrated, usually from 57.1 µM), for the others: top-dose activity, negative = inhibition, actives largely listed as inhibitors; Q9Y468; AlphaScreen L3MBTL1–H3K9me1 peptide binding; note: % is set by controls: 0 for no effect and ±100 for the full control effect; nearly all actives have a fitted effect of over 60% in size
Target sequence (Q9Y468 whole entry, looked up): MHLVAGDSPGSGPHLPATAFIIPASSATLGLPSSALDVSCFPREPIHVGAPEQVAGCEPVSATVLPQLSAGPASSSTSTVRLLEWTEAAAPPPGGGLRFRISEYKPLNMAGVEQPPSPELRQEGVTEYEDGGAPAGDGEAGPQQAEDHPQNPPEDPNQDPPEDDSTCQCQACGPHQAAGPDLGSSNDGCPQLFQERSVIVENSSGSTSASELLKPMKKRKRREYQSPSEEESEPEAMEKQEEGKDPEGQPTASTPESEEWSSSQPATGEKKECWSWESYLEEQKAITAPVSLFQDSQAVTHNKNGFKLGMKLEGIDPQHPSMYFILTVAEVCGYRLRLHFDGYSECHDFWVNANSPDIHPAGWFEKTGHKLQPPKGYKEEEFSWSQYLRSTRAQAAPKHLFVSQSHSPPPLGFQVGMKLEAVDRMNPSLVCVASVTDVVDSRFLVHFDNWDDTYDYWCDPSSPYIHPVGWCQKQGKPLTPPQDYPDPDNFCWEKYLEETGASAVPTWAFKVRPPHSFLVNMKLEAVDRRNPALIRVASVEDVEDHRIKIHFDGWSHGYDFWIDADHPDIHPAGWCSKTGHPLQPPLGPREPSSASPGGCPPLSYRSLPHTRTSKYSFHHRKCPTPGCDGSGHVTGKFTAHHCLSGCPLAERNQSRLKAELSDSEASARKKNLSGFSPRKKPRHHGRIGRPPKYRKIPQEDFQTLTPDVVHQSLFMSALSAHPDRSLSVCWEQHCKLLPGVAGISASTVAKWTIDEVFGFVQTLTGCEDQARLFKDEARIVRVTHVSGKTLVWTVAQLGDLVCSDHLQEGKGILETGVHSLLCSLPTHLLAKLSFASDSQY
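L3MBTL1 50 nM + b-AHA-H3(1-15)K9me1 75 nM, 30 min RT; compound added, 30 min RT; streptavidin donor/Ni-chelate acceptor beads 10 ug/mL each final, 30 min RT dark; AlphaScreen read.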
HP1b binding inh: blocks HP1-beta chromodomain binding to methylated histone tails; P83916; AlphaScreen HP1-beta / biotin-H3K9me3 peptide binding; Potency, µM (series often up to 114 µM), inactives show top-dose activity change, negative = inhibition, most hits filed as inhibitors; 390,000 tested, 0.56% active; note: nearly all actives have a fitted effect of over 70% in size
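HP1-beta protein (50 nM final) preincubated 30 min at room temperature with biotinylated H3(1-18)K9me3 peptide (50 nM) in PBS pH 7.4, 0.01% Tween-20, then compound added for 30 min. AlphaScreen streptavidin donor/nickel chelate acceptor beads (10 ug/mL final), 30 min dark, luminescence read.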
BAZ2B block: BAZ2B (human) inhibition. Potency, µM (series often up to 114 µM), for inactives: top-dose activity change, negative = inhibition, hits mostly inhibitors. AlphaScreen BAZ2B-H3K14Ac peptide displacement. Q9UIF8. 360,000 tested, 4.4% active; note: % is set by controls: 0 for no effect and ±100 for the full control effect; nearly all actives have a fitted effect of over 60% in size
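BAZ2B (50 nM) with biotin-H3(5-23)K14Ac peptide (50 nM) in PBS pH 7.4, 0.01% Tween-20, preformed 30 min, then compound 30 min at room temperature; top concentration 110uM. AlphaScreen streptavidin donor/nickel chelate acceptor beads (10 ug/mL final), 20 min dark, signal read.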
Sfp inh: inhibitors of Bacillus subtilis Sfp phosphopantetheinyl transferase; Q9F4F7; Biochemical Sfp PPTase activity, qHTS; Potency, µM, for the others: largest response in the series, negative = inhibition, most hits filed as inhibitors; 310,000 tested, 3.5% active; AID 1490;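 note: the enzyme is Sfp with the accession as filed and its product quenches rhodamine fluorescence; 0% = enzyme reaction without inhibitor and -100% = no enzyme wells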
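After 15 min at room temperature with compound, 15 nM Sfp received 5 uM rhodamine-CoA plus 12.5 uM BHQ-2-ybbR (50 mM Hepes pH 7.6, 10 mM MgCl2). Rate came from the fluorescence difference over 30 min, ex 525/em 598 nm.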
G9a block: blocks human histone lysine methyltransferase G9a; 350,000 tested, 8.8% active; Potency, µM (series often up to 102 µM), without a hit: at the top dose activity, negative = inhibition, usual class: inhibitors; G9a H3K9 monomethylation, AlphaScreen, 2 h; Q96KQ7; note: % is set by controls: 0 for no effect and ±100 for the full control effect; nearly all actives have a fitted effect of over 75% in size
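Compounds were preincubated with 20 nM G9a for 15 min, after which biotinylated H3K9 peptide (500 nM) and SAM (20 uM) started a 2 h room-temperature reaction. Monomethylated product was quantified by antibody-based AlphaScreen chemiluminescence.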
JMJD2A Tudor inh: JMJD2A Tudor domain (human) inhibition; O75164; AlphaScreen JMJD2A-Tudor / H3K4me3 peptide binding; Potency, µM (highest dose often 114 µM), inactives show top-dose activity change, negative = inhibition, actives largely listed as inhibitors; 390,000 tested, 4.4% active; note: % is set by controls: 0 for no effect and ±100 for the full control effect; nearly all actives have a fitted effect of over 50% in size
* marks the source's active call; other numbers are inactive results; ? = inconclusive; . = not tested or not shown; [ ] = remark or other dose. Calls come from the whole dose curve; as a rule, active = well fitted curve in the direction sought with a large enough effect; inconclusive = small, poorly fitted or top-dose-only effect, or another doubt; inactive = no such curve, though single readings can be large; an effect the other way counts as inactive or inconclusive. Potency is the fitted concentration of half-maximal effect.

SMILES | L3MBTL1 inh | HP1b binding inh | BAZ2B block | Sfp inh | G9a block | JMJD2A Tudor inh
CCOc1ccc(C(=O)N/N=C(/C)C2C(=O)c3ccccc3C2=O)cc1 | -2.9% | 22.1% | 0.9% | 7.5% | 13.3%[59 µM] | 35.5µM*
CC(C)(C)c1ccc(/C=N/Nc2ccc(C(=O)O)cc2)cc1 | -4.7% | -10.1% | -38.1% | 9.4% | 1.78µM* | ?
CN(C)c1ccc(-n2cccc2)cc1 | ? | 22.4µM* | 22.4µM* | -2.6% | 39.8µM* | 20µM*
COc1cc(/C=N/Nc2cccc3cccnc23)cc(OC)c1O | . | ? | 28.2µM* | 50.1µM* | 10µM* | ?
CC(C)C[C@H](NC(=O)[C@H](CCCCN)NC(=O)CNC(=O)[C@H](CC(C)C)NC(=O)[C@@H](NC(=O)[C@@H]1CSSC[C@H](N)C(=O)N[C@@H](CO)C(=O)N[C@@H](CC(N)=O)C(=O)N[C@@H](CC(C)C)C(=O)N[C@@H](CO)C(=O)N[C@@H]([C@@H](C)O)C(=O)N1)C(C)C)C(=O)N[C@@H](CO)C(=O)N[C@@H](CCC(N)=O)C(=O)N[C@@H](CCC(=O)O)C(=O)N[C@@H](CC(C)C)C(=O)N[C@@H](Cc1cnc[nH]1)C(=O)N[C@@H](CCCCN)C(=O)N[C@@H](CC(C)C)C(=O)N[C@@H](CCC(N)=O)C(=O)N[C@H](C(=O)N[C@@H](Cc1ccc(O)cc1)C(=O)N1CCC[C@H]1C(=O)N[C@@H](CCCNC(=N)N)C(=O)N[C@H](C(=O)N[C@@H](CC(N)=O)C(=O)N[C@H](C(=O)NCC(=O)N[C@@H](CO)C(=O)NCC(=O)N[C@H](C(=O)N1CCC[C@H]1C(N)=O)[C@@H](C)O)[C@@H](C)O)[C@@H](C)O)[C@@H](C)O | . | . | . | -6.3% | . | .
CC(C)(C)c1ccc(/C([O-])=C(/C(=S)NCc2ccco2)[n+]2ccccc2)cc1 | . | . | 12.1% | 50.1µM* | ? | .
Cc1cccc2c(N)c3c(nc12)N(C)CC3 | . | -19.7% | 50.1µM* | -9.3% | 50.1µM* | 17.8µM*
COc1ccc(CN2CCCC(C(=O)N(C)Cc3ccccc3)C2)cc1OC (stereo unspecified) | -2.2% | ? | ? | -26.0% | 10µM* | 0.891µM*
Nc1ccccc1SCc1csc(-c2ccc(Cl)cc2)n1 | 16.2% | 62.1% | 12.7% | 14.1µM* | 35.5µM* | 32.4%
Cc1cc(C(=O)O)ccc1-n1c(C)cc(/C=C(/C#N)C(=O)Nc2ccccc2)c1C | ? | 16.6% | ? | -14.3% | . | -9.3%
O=S(=O)(Nc1ccc(O)c(Sc2nc3ccccc3s2)c1)c1cc(Cl)ccc1Cl | . | -2.1% | ? | . | 11.2µM* | ?
O=C(O)c1ccc(S(=O)(=O)c2ccc(Sc3ccc(C(=O)O)c(C(=O)O)c3)cc2)cc1 | -6.4% | 15.6% | 50.1µM* | 4.4% | 44.7µM* | -14.1%
O=C1CC(c2ccco2)CC2=C1C(c1ccc(O)cc1)n1nc(C(F)(F)F)nc1N2 (stereo unspecified) | . | ? | . | . | . | 56.2µM*
O=[N+]([O-])c1cccnc1Sc1n[nH]c(-c2ccc(Cl)cc2)n1 | 47.2% | 21.5% | -3.5% | 22.5% | . | -13.4%
CCOC(=O)c1cc(C(C)(C)C)nc(SC)c1C#N | 80.7% | 184.1% | 129.8% | -2.7% | 478.3% | 116.9%
CCOc1cc(CNc2ccc3c(c2)OCCO3)cc(Br)c1OC | . | -69.1% | 22.4µM* | -6.5% | 3.98µM* | 39.8µM*
CSc1nc(C)c(C(=O)C[n+]2ccccc2)cc1C#N | 10.9% | 11.6% | 0.794µM* | -5.6% | . | -12.3%
CN(C(=O)CSc1nnnn1C)C1(C#N)CCCCC1 | -0.6% | 57.8% | -1.0% | . | -11.0%[12.7 µM] | -1.3%
CCc1ccc(CNc2ccc(N3CCN(C(C)=O)CC3)cc2)cc1 | . | -48.3% | 39.8µM* | 35.5µM* | ? | ?
Cc1cccc(CN2C(=O)CSc3ccc(C(=O)NC4CC4)cc32)c1 | . | 18.6% | 0.3% | 12.8% | 6.3% | -0.7%
CN(CC(=O)Nc1ccc(N2CCOCC2)cc1)C(=O)CSc1ccc(F)cc1 | -0.6% | -6.2% | -7.6% | . | 12.6µM* | ?
CC(C)OCCCn1c(SCC(N)=O)nc2c(sc3ccccc32)c1=O | . | 47.9% | -6.1% | . | -1.6%[59 µM] | -19.0%
O=C1C=CC(=Nc2ccc3c(c2)C(=O)c2ccccc2-3)O1 | . | 20.3%[57 µM] | . | . | . | -23.4%
COc1ccc2c(c1)C(=O)[C@@H](OC(=O)N[C@H]1CCCc3ccccc31)[C@H](c1ccc(OC)c(Br)c1)O2 | . | . | . | 15.9% | . | .
COC(=O)CNC(=O)C(C)(C)Oc1ccc(Cl)cc1 | . | -5.9% | 10.8% | -2.4% | -1.6%[59 µM] | -17.6%[11.4 µM]
SMILES | L3MBTL1 inh | HP1b binding inh | BAZ2B block | Sfp inh | G9a block | JMJD2A Tudor inh
COc1ccc(C(=O)Cn2c(Br)nc3c2c(=O)n(C)c(=O)n3C)cc1 | 2.0% | 3.2% | -29.9% | 50.1µM* | -0.5%[59 µM] | -13.2%
CC(Oc1cccc(Br)c1)C(=O)NNC(=O)CCNC(=O)c1ccccc1Cl (stereo unspecified) | -0.6% | 38.9% | 6.2% | . | -7.9%[59 µM] | -8.4%
N#CCCSc1ccccc1NC(=O)c1ccc(S(=O)(=O)N2CCCC2)cc1 | -3.1% | . | 2.8% | 5.62µM* | 10µM* | .
O=C(O)CN1C(=O)/C(=C2\SC(=S)N(C(Cc3ccccc3)C(=O)O)C2=O)c2ccccc21 (stereo unspecified) | -5.6% | -14.8% | 56.2µM* | 6.6% | 50.1µM* | -26.5%
COc1ccc(CCNC(=O)CSc2ccc(-c3ccco3)nn2)cc1OC | . | 52.2% | 3.7% | ? | 44.7µM* | -8.2%
COCCN(CCOC)Cc1c(O)ccc2c1O/C(=C\c1ccc(C)o1)C2=O | . | -31.4% | ? | 2.82µM* | 1µM* | -24.7%
C/C(=C\c1ccc2c(c1)OCO2)C1Nc2cccc3cccc(c23)N1 | -7.4% | ? | ? | . | 21.0%[2.33 µM] | ?
Cc1cc(C)cc(NC(=O)CCc2nc3sc4c(c3c(=O)[nH]2)CCCC4)c1 | ? | 18.3% | -38.1% | . | -2.6%[59 µM] | -27.4%
CC(C)c1ccc(NC(=O)COC(=O)C2CC3C=CC2C3)cc1 (stereo unspecified) | 9.2% | 87.8% | . | . | . | 19.2%
O=[N+]([O-])c1ccccc1S(=O)(=O)N1CCN(c2nc(-c3ccccc3)nc3ccccc23)CC1 | . | 2.0% | . | . | . | -23.1%
CCCN(CCC)CCNC(=O)c1cc2c(=O)oc3ccc(C)cc3c2s1 | . | 7.6% | -11.5% | . | -34.2%[59 µM] | -24.6%
CCOC(=O)/C(C#N)=C/c1cccn1-c1ccc(Cl)cc1 | -0.8% | 21.4% | 0.0% | -19.1% | . | 3.8%
Cc1ccc(C)c(OCCCCN2CCNCC2)c1C | -5.7% | 53.6% | -22.3% | 6.6% | ? | -23.3%
COC(=O)C1CCN(S(=O)(=O)c2ccc(N3CCCCS3(=O)=O)cc2)CC1 | . | 21.3% | -2.7% | . | 2.0%[59 µM] | -4.3%
COCCN1Cc2cc3cc(C)ccc3nc2SC1=Nc1ccc(OC)cc1 | -13.5% | 27.7% | -34.1% | 20µM* | 44.7µM* | -25.5%
CCn1c(C)c(C)c2cc(C(=O)NCCc3cc(OC)c(OC)c(OC)c3)ccc21 | . | -12.5% | 44.7µM* | . | ? | ?
O=C(CN1CCCCC1)N/N=C/c1ccccc1Br | -1.1% | 11.4% | ? | 11.0% | . | -5.6%

Source: PubChem BioAssay
